# Experimental data reported in PubChem BioAssay AID624297 (National Center for Advancing Translational Sciences (NCATS), 2012).
# Where “and” joins values, the source holds several entries; their conditions need not be identical. Identical values can stand only once. Screen size: about 340,000 compounds; about 6,200 (1.8%) were called active. Entries that show only a call come without a potency. Another 10% or so got no clear call; they are omitted. Only a selection was taken, and actives are over-represented in it overall. Values without a mark were called inactive. The call rests on the fitted dose curve; in most records, active means well fitted activation curve with a large enough effect; inconclusive means small, poorly fitted or top-dose-only effect; inactive means no such curve, though single readings can be large or run the other way.
# Assay: A quantitative high throughput screen for small molecules that induce DNA re-replication in SW480 colon adenocarcinoma cells. Further: nearly all actives have a fitted effect of over 55% in size.
# Conditions: Hoechst DNA content imaging, 48 h; series mostly up to 46.1 µM
# In short: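 Readout is total intensity of Hoechst-stained nuclei, excited at 405 nm and collected at 500-530 nm. Compound treatment lasted 48 hr at 37 C in 5% CO2 before staining.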
# Potency means the concentration at half of the fitted maximal effect.
Structure (SMILES),Potency,re-replication activation
C#CCOCCOCCOCCNc1nc(N2CCN(C(=O)Cn3cc(CCO)nn3)CC2)nc(N2CCN(C(=O)Cn3cc(CCCN=C(N)N)nn3)CC2)n1,inactive,–
COc1cc(/C=N\NC(=O)c2nonc2N)c(OC)cc1Br,0.291 µM (active),–
O=C(CC1SCCNC1=O)Nc1ccc(Cl)c(Cl)c1 (centres undefined),inactive,–
O=C1NC[C@@H](c2ccccc2)OC(=O)[C@H](Cc2ccc(F)cc2)CC/C=C/C[C@H]1CC(=O)N(CCO)Cc1ccccc1,inactive,–
O=C(Nc1ccc(S(=O)(=O)N2CCOCC2)cc1)C1CCN(S(=O)(=O)c2ccc(Cl)cc2)CC1,inactive,–
CN1C=CC=C/C1=C1\SC(=S)N(Cc2ccccc2)C1=O,23.1 µM (active),–
O=C(NN=Cc1ccc([N+](=O)[O-])cc1)C1CC1,inactive,–
COC(=O)Nc1nc2ccc(Sc3ccccc3)cc2[nH]1,640 nM (active) and 2.06 µM (active),–
Cc1cc(Cl)nc(NC(=O)Nc2cccc(Cl)c2)n1,inactive,–
CCOc1ccccc1NC(=O)Cc1cccs1,inactive,–
Cc1cccc(C(=O)OCC(=O)NC(C)C2CC3CCC2C3)c1O (centres undefined),inactive,–
O=C(NN=Cc1ccc(N2CCOCC2)cc1)c1cc2ccccc2cc1O,inactive,–
O=C1C(=O)N(c2ccccc2)C(c2ccccc2)C1c1ccccc1 (centres undefined),inactive,–
CCCSC(=S)NC1CCS(=O)(=O)C1 (centres undefined),16.4 µM (active),–
Nn1c(SCC(=O)NC2CCCc3ccccc32)nnc1C1CC1 (centres undefined),inactive,–
COc1cc(Cl)c(C)cc1NC(=O)CSc1nnc(CN2CCCC2)o1,inactive,–
O=C(O)c1ccc([N+](=O)[O-])cc1Sc1ccsc1,inactive,–
Cc1cccc(C)c1NC(=O)C(c1ccccc1)N1CC(=O)Nc2ccccc21 (centres undefined),inactive,–
CCOc1cccc(-n2nnnc2-c2ccc(OC)cc2)c1,13 µM (active),–
O=C(N[C@H]1C/C=C\C(c2ccc(F)cc2)N(Cc2ccccc2)C(=O)C1)OCC1c2ccccc2-c2ccccc21 (some centres undefined),inactive,–
CSCCC(NS(=O)(=O)c1ccc(C)cc1)C(=O)N(C)CC(=O)Nc1ccccc1Br (centres undefined),inactive,–
COc1ccc(/C=C/C(=O)OCC(=O)NC2CCCCCC2)cc1OC,inactive,–
Cc1cc(C)nc(Nc2n[nH]c(-c3ccccc3N)n2)n1,29.1 µM (active),–
COc1ccc(-c2c(C)cc3oc(=O)cc(-c4ccccc4)c3c2C)cc1F,inactive,–
COc1cc2[nH]c(O)c(C=O)c2cc1OC,inactive,–

Structure (SMILES),Potency,re-replication activation
COc1ccc2sc(-c3ccc(S(C)(=O)=O)cc3)c(C#Cc3cncn3C)c2c1,5.8 µM (active),–
O=C(NCCN1CCOCC1)c1ccc2c(c1)ncn2C1CCCC1,inactive,–
N#CCCN(C(=O)COC(=O)c1ccc2c(c1)OCCO2)c1ccccc1,inactive,–
CNN/C(N=Cc1ccc([N+](=O)[O-])s1)=N\S(=O)(=O)c1cc(C)c(Cl)cc1SCc1ccccc1,inactive,–
COc1ccccc1C(=O)COC(=O)COc1ccc(C#N)cc1,inactive,–
O=[N+]([O-])c1ccc(COc2ccccc2CN2CCOCC2)cc1,–,-7.64% [at 9.22 µM]
Oc1[nH]c2ccccc2c1N=Nc1c(F)c(F)c(F)c(F)c1F,inactive,–
COc1ccc(CSc2nc(N3CCOCC3)c3c(c2C#N)CC(C)(C)OC3)cc1,inactive,–
Cc1ccccc1NC(=O)c1ccccc1NS(=O)(=O)c1cccc2cccnc12,inactive,–
COc1cccc(NC(=O)CSc2nnc(C3CCCCC3)n2N)c1,inactive,–
CN1C(=O)c2ccc(NC(=O)c3c(F)c(F)c(F)c(F)c3F)cc2C1=O,inactive,–
OCCNc1nc(Nc2ccc(Cl)c(Cl)c2)nc2ccccc12,inactive,–
O=C1COc2c1ccc(O)c2O,inactive,–
Cc1cc([N+](=O)[O-])c(=O)[nH]c1C,inactive,–
NC(=O)c1ccc(N2CCCC2)nc1,inactive,–
Cc1csc(NC(=O)c2ccc(-c3ccc(Cl)cc3Cl)o2)n1,13 µM (active),–
CCOC(=O)N(Cc1ccccc1)C1CC1,inactive,–
O=C(NC1CCCC1)C(=O)c1c[nH]c2ccccc12,inactive,–
CN(C(=O)c1cccc(NC(=O)Cc2ccc(NC(=O)C3CCCN(C(=O)C4CC4)C3)cc2)c1)C1CC1 (centres undefined),inactive,–
Cc1ccc(S(=O)(=O)N(C)C2(C)CCS(=O)(=O)C2)cc1 (centres undefined),inactive,–
Cc1cccc(NC(=O)C2CCN(S(=O)(=O)c3cccc4cccnc34)CC2)c1,inactive,–
CC[C@]1(C(=O)OC)[C@H]2C(=O)N(Cc3ccccc3)C(=O)[C@H]2[C@H]2CN=C(SCc3ccccc3)N21,inactive,–
C[C@@H]1NS(=O)(=O)c2cc(Cl)ccc2O[C@@H]1c1ccccc1,inactive,–
COc1ccc(C2/C(=C(/O)c3ccc4c(c3)CC(C)O4)C(=O)C(=O)N2Cc2ccncc2)cc1 (centres undefined),inactive,–
